Whole data set: some 16,000 sequences, median “rpm ratio (pull-down/input)” near 0.94, cut for the highest 2% near 1.7. Only a selection was taken, and the highest values are over-represented in it overall.
Molecular target: T1, MBP-FoxP1dN (Mus musculus, UniProt P58462 326-579)
T1 sequence: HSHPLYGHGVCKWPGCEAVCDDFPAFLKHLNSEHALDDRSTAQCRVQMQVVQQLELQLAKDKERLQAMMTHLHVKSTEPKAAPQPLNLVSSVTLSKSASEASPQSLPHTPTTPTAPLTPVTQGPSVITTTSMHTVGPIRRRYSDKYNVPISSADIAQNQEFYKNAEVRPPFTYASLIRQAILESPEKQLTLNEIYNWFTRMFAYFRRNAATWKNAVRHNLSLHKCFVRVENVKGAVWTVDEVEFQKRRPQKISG
Test: PD-seq (MBP pull-down with sequencing); 20 mM Tris-HCl pH 7.5, 100 mM NaCl, 1.5 mM MgCl2, 0.4 uM protein, 0.1 uM dsDNA library, 30 min, room temperature, amylose pull-down; high values mean tight binding
Details: protein: recombinant; tags: His6-MBP; chain copies: 2; dsDNA, one strand shown
Procedure, shortened: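 Binding is reads-per-million enrichment of pull-down over input, with replicates pooled. It comes from 30 min room-temperature incubation in Tris pH 7.5 buffer with NaCl and MgCl2 of 0.4 µM His6-MBP-tagged, N-terminally truncated mouse FoxP3 or FoxP1 fragment from E. coli with 0.1 µM Klenow-filled degenerate double-stranded DNA library, followed by amylose resin capture, three washes and Illumina sequencing of the released DNA.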

| Sequence | binding signal |
| --- | --- |
| GATGATTGTTCTCCCAGCTGATGAATTGATAGCTTCGAGTAAACAAATTTTCCTAATCTTTCTGTTCAAGCGCCATCTAC | 0.923 RPM ratio (pull-down/input) |
| GATGATTGTTCTCCCAGCTGATGAATTTTATTAGTCGAGTAAACAAATTTTCCTAATCTTTCTGTTCAAGCGCCATCTAC | 1.28 RPM ratio (pull-down/input) |
| GATGATTGTTCTCCCAGCTGATGAATTTTTGATGTCGAGTAAACAAATTTTCCTAATCTTTCTGTTCAAGCGCCATCTAC | 1.3 RPM ratio (pull-down/input) |
| GATGATTGTTCTCCCAGCTGATGAATTGTTGTCCTCGAGTAAACAAATTTTCCTAATCTTTCTGTTCAAGCGCCATCTAC | 2.28 RPM ratio (pull-down/input) |
| GATGATTGTTCTCCCAGCTGATGAATTTTCACAATCGAGTAAACAAATTTTCCTAATCTTTCTGTTCAAGCGCCATCTAC | 1.29 RPM ratio (pull-down/input) |
| GATGATTGTTCTCCCAGCTGATGAATTAAATTTGTCGAGTAAACAAATTTTCCTAATCTTTCTGTTCAAGCGCCATCTAC | 1.06 RPM ratio (pull-down/input) |
| GATGATTGTTCTCCCAGCTGATGAATTTTGGTATTCGAGTAAACAAATTTTCCTAATCTTTCTGTTCAAGCGCCATCTAC | 1.06 RPM ratio (pull-down/input) |
| GATGATTGTTCTCCCAGCTGATGAATTTCTATGATCGAGTAAACAAATTTTCCTAATCTTTCTGTTCAAGCGCCATCTAC | 0.89 RPM ratio (pull-down/input) |
| GATGATTGTTCTCCCAGCTGATGAATTACACAGTTCGAGTAAACAAATTTTCCTAATCTTTCTGTTCAAGCGCCATCTAC | 1.18 RPM ratio (pull-down/input) |
| GATGATTGTTCTCCCAGCTGATGAATTCTATTGTTCGAGTAAACAAATTTTCCTAATCTTTCTGTTCAAGCGCCATCTAC | 1.99 RPM ratio (pull-down/input) |
| GATGATTGTTCTCCCAGCTGATGAATTGGTATTTTCGAGTAAACAAATTTTCCTAATCTTTCTGTTCAAGCGCCATCTAC | 2.46 RPM ratio (pull-down/input) |
| GATGATTGTTCTCCCAGCTGATGAATTCCGAGAGTCGAGTAAACAAATTTTCCTAATCTTTCTGTTCAAGCGCCATCTAC | 0.749 RPM ratio (pull-down/input) |
| GATGATTGTTCTCCCAGCTGATGAATTTGTCAAATCGAGTAAACAAATTTTCCTAATCTTTCTGTTCAAGCGCCATCTAC | 1.17 RPM ratio (pull-down/input) |
| GATGATTGTTCTCCCAGCTGATGAATTTATATCATCGAGTAAACAAATTTTCCTAATCTTTCTGTTCAAGCGCCATCTAC | 1.27 RPM ratio (pull-down/input) |
| GATGATTGTTCTCCCAGCTGATGAATTTTGAGAATCGAGTAAACAAATTTTCCTAATCTTTCTGTTCAAGCGCCATCTAC | 0.914 RPM ratio (pull-down/input) |
| GATGATTGTTCTCCCAGCTGATGAATTAGATTTCTCGAGTAAACAAATTTTCCTAATCTTTCTGTTCAAGCGCCATCTAC | 0.85 RPM ratio (pull-down/input) |
| GATGATTGTTCTCCCAGCTGATGAATTTGTTTCCTCGAGTAAACAAATTTTCCTAATCTTTCTGTTCAAGCGCCATCTAC | 1.49 RPM ratio (pull-down/input) |
| GATGATTGTTCTCCCAGCTGATGAATTGCATCTTTCGAGTAAACAAATTTTCCTAATCTTTCTGTTCAAGCGCCATCTAC | 1.83 RPM ratio (pull-down/input) |
| GATGATTGTTCTCCCAGCTGATGAATTGGCTTTCTCGAGTAAACAAATTTTCCTAATCTTTCTGTTCAAGCGCCATCTAC | 0.862 RPM ratio (pull-down/input) |
| GATGATTGTTCTCCCAGCTGATGAATTGTTTACATCGAGTAAACAAATTTTCCTAATCTTTCTGTTCAAGCGCCATCTAC | 2.91 RPM ratio (pull-down/input) |
| GATGATTGTTCTCCCAGCTGATGAATTCCTATTATCGAGTAAACAAATTTTCCTAATCTTTCTGTTCAAGCGCCATCTAC | 1.33 RPM ratio (pull-down/input) |
| GATGATTGTTCTCCCAGCTGATGAATTATGTAAATCGAGTAAACAAATTTTCCTAATCTTTCTGTTCAAGCGCCATCTAC | 1.47 RPM ratio (pull-down/input) |

| Sequence | binding signal |
| --- | --- |
| GATGATTGTTCTCCCAGCTGATGAATTTTCACATTCGAGTAAACAAATTTTCCTAATCTTTCTGTTCAAGCGCCATCTAC | 0.987 RPM ratio (pull-down/input) |
| GATGATTGTTCTCCCAGCTGATGAATTCGTTGGGTCGAGTAAACAAATTTTCCTAATCTTTCTGTTCAAGCGCCATCTAC | 0.781 RPM ratio (pull-down/input) |
| GATGATTGTTCTCCCAGCTGATGAATTCGCCACTTCGAGTAAACAAATTTTCCTAATCTTTCTGTTCAAGCGCCATCTAC | 0.857 RPM ratio (pull-down/input) |
| GATGATTGTTCTCCCAGCTGATGAATTTATGATGTCGAGTAAACAAATTTTCCTAATCTTTCTGTTCAAGCGCCATCTAC | 1.51 RPM ratio (pull-down/input) |
| GATGATTGTTCTCCCAGCTGATGAATTCCTATTGTCGAGTAAACAAATTTTCCTAATCTTTCTGTTCAAGCGCCATCTAC | 2.02 RPM ratio (pull-down/input) |
| GATGATTGTTCTCCCAGCTGATGAATTAAATATTTCGAGTAAACAAATTTTCCTAATCTTTCTGTTCAAGCGCCATCTAC | 1.14 RPM ratio (pull-down/input) |
| GATGATTGTTCTCCCAGCTGATGAATTTGATTGCTCGAGTAAACAAATTTTCCTAATCTTTCTGTTCAAGCGCCATCTAC | 1.16 RPM ratio (pull-down/input) |
| GATGATTGTTCTCCCAGCTGATGAATTTATGTAATCGAGTAAACAAATTTTCCTAATCTTTCTGTTCAAGCGCCATCTAC | 1.95 RPM ratio (pull-down/input) |
| GATGATTGTTCTCCCAGCTGATGAATTCTAAAAATCGAGTAAACAAATTTTCCTAATCTTTCTGTTCAAGCGCCATCTAC | 0.995 RPM ratio (pull-down/input) |
| GATGATTGTTCTCCCAGCTGATGAATTAACACGCTCGAGTAAACAAATTTTCCTAATCTTTCTGTTCAAGCGCCATCTAC | 1.02 RPM ratio (pull-down/input) |
| GATGATTGTTCTCCCAGCTGATGAATTGTTCTTATCGAGTAAACAAATTTTCCTAATCTTTCTGTTCAAGCGCCATCTAC | 1.41 RPM ratio (pull-down/input) |
| GATGATTGTTCTCCCAGCTGATGAATTGTTGATCTCGAGTAAACAAATTTTCCTAATCTTTCTGTTCAAGCGCCATCTAC | 2.06 RPM ratio (pull-down/input) |
| GATGATTGTTCTCCCAGCTGATGAATTACTAATGTCGAGTAAACAAATTTTCCTAATCTTTCTGTTCAAGCGCCATCTAC | 1.28 RPM ratio (pull-down/input) |
| GATGATTGTTCTCCCAGCTGATGAATTTGATTATTCGAGTAAACAAATTTTCCTAATCTTTCTGTTCAAGCGCCATCTAC | 1.2 RPM ratio (pull-down/input) |
| GATGATTGTTCTCCCAGCTGATGAATTTTTATTGTCGAGTAAACAAATTTTCCTAATCTTTCTGTTCAAGCGCCATCTAC | 2.51 RPM ratio (pull-down/input) |
| GATGATTGTTCTCCCAGCTGATGAATTGTTTGTGTCGAGTAAACAAATTTTCCTAATCTTTCTGTTCAAGCGCCATCTAC | 2.77 RPM ratio (pull-down/input) |
| GATGATTGTTCTCCCAGCTGATGAATTCTGTACATCGAGTAAACAAATTTTCCTAATCTTTCTGTTCAAGCGCCATCTAC | 1.09 RPM ratio (pull-down/input) |
| GATGATTGTTCTCCCAGCTGATGAATTACTATCATCGAGTAAACAAATTTTCCTAATCTTTCTGTTCAAGCGCCATCTAC | 1.28 RPM ratio (pull-down/input) |
| GATGATTGTTCTCCCAGCTGATGAATTAAAGCGCTCGAGTAAACAAATTTTCCTAATCTTTCTGTTCAAGCGCCATCTAC | 0.953 RPM ratio (pull-down/input) |
| GATGATTGTTCTCCCAGCTGATGAATTGGGGCAATCGAGTAAACAAATTTTCCTAATCTTTCTGTTCAAGCGCCATCTAC | 1.01 RPM ratio (pull-down/input) |
| GATGATTGTTCTCCCAGCTGATGAATTCACCACATCGAGTAAACAAATTTTCCTAATCTTTCTGTTCAAGCGCCATCTAC | 1.12 RPM ratio (pull-down/input) |
